In the supplement of paper PMC10849652:
Of roughly 8,800 targets only a part is listed; those with a hit were picked by preference. About 0.5% of all pairs of compound and target were hits. Unmarked numbers belong to inactive results.

What was measured:
Assay in all cases: log2 fold change, soluble protein after heating vs DMSO (PISA); higher = thermal stabilisation; K562 lysate, 10 uM; active = over 0.2 and 3.5 SD of the protein, either way, in both replicates (recomputed)
[1] = compound: C1=CC=C(C=C1)[C@H](COC2=CC3=C(C=C2)NC(=O)N3)NC(=O)C4=CC=CN(C4=O)CC5=CC(=C(C=C5)F)F
Summary of the method: (§1)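 Dounce homogenisation of K562 pellets in PBS pH 7.4 with 1 mM MgCl2 produced a crude extract, used at 1 mg/mL protein. Exposure to 10 μM compound lasted 30 min, and aliquots were then heated for 3 min across 48°C-58°C, pooled and brought to 0.5% NP-40 at 4°C. The supernatant after 21,000xg for 90 min was quantified by TMTpro 16plex LC-MS/MS with channel sums equalised. Duplicate values are given as log-two fold change in thermal stability relative to solvent controls.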

[2] = compound: CC1=C(SC2=C1C(=N[C@H](C3=NN=C(N32)C)CC(=O)N)C4=CC=C(C=C4)Cl)C
Summary of the method: as §1

[3] = compound: CC1=C2C(=CC=C1)N=C(N(C2=O)C3=CC=CC=C3C)CN4C=NC5=C(N=CN=C54)N
Summary of the method: as §1

[4] = compound: Cc1sc2c(c1C)C(c1ccc(Cl)cc1)=N[C@@H](CC(=O)OC(C)(C)C)c1nnc(C)n1-2
Summary of the method: as §1

[5] = compound: c1ccc([C@@H]2C[C@H]2NC2CCNCC2)cc1
Summary of the method: as §1

[6] = compound: C1COCCN1CCN2C3=CC=CC=C3N=C2NC(=O)C4=CC(=CC=C4)[N+](=O)[O-] [IRAK-1-4 Inhibitor I]
Summary of the method: as §1

Chain of UniProt Q9UEE9 (Q9UEE9 whole entry, looked up): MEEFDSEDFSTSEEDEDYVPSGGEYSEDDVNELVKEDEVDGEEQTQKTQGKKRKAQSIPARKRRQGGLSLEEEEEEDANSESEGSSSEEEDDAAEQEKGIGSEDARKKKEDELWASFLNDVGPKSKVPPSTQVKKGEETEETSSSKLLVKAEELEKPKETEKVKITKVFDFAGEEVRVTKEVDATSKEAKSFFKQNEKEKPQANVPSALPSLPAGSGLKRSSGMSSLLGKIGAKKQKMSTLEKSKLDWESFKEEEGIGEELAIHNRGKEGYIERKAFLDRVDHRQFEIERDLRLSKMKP
Chain of UniProt Q9BUK0 (Q9BUK0 whole entry, looked up): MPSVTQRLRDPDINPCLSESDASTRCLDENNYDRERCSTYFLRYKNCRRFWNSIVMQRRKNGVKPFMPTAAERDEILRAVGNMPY
Chain of UniProt Q13042 (Q13042 whole entry, looked up): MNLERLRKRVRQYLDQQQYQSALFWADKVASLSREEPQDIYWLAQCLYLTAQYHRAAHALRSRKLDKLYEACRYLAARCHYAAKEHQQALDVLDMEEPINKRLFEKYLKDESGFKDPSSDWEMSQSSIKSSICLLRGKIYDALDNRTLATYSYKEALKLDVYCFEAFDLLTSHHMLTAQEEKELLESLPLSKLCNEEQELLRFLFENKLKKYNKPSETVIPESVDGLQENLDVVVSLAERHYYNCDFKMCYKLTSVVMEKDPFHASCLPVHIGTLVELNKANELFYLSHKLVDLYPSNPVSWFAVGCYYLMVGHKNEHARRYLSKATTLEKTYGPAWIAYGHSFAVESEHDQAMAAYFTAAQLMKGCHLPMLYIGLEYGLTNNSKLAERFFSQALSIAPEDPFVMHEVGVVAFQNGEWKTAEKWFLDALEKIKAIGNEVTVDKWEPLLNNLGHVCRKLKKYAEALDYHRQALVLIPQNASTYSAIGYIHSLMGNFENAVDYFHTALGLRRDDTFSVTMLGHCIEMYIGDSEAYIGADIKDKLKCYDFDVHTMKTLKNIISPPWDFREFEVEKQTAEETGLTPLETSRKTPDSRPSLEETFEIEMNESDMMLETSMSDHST
Chain of UniProt Q9UL45 (Q9UL45 whole entry, looked up): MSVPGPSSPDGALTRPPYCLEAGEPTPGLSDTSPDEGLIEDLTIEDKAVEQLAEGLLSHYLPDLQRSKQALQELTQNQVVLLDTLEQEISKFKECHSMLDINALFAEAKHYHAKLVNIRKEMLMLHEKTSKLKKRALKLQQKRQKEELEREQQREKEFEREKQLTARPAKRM
Chain of UniProt O75419 (O75419 whole entry, looked up): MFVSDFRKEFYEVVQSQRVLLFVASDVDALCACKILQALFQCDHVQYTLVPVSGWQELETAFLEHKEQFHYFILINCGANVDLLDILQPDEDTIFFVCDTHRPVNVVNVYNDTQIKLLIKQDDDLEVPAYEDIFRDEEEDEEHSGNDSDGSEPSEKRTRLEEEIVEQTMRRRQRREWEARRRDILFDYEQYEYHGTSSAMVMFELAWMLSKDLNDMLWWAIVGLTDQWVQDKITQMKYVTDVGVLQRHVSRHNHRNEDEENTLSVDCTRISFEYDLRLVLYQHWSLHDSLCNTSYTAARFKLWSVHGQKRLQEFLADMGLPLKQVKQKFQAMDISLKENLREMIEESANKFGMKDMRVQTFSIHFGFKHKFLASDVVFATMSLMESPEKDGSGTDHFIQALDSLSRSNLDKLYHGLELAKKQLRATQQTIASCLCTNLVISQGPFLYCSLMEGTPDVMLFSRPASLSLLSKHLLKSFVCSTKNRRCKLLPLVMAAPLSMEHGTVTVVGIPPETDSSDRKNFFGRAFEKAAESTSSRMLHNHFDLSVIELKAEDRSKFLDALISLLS
Chain of UniProt Q96SZ6 (Q96SZ6 whole entry, looked up): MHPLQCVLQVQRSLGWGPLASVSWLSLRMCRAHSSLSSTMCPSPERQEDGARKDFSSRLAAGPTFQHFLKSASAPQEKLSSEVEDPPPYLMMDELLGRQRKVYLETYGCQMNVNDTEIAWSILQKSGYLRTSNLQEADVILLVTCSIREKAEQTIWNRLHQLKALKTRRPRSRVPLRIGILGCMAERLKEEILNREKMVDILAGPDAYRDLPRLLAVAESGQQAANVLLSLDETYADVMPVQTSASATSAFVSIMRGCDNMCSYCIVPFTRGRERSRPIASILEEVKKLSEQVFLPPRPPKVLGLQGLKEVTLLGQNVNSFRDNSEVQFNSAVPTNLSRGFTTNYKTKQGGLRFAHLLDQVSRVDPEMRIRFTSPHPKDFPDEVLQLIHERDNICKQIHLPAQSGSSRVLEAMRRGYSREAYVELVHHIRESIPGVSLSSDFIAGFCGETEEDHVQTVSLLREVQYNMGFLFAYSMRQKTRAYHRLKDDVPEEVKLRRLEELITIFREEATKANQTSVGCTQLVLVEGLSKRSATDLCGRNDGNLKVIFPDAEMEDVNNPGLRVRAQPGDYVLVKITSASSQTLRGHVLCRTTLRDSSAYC
Chain of UniProt O75143 (O75143 whole entry, looked up): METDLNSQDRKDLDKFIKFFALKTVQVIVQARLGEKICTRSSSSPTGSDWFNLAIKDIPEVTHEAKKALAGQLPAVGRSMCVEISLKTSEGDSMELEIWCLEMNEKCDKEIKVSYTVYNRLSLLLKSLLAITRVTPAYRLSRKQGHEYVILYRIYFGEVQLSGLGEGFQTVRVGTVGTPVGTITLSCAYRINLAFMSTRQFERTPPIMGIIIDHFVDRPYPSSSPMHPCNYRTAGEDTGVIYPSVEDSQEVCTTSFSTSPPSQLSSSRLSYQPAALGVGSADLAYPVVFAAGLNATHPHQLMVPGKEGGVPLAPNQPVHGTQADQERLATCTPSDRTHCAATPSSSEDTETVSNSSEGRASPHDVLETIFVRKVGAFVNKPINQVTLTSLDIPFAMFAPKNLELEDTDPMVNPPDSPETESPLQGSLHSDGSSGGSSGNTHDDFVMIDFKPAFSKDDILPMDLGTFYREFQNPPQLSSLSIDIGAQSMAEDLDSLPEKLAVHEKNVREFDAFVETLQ
Chain of UniProt O14981 (O14981 whole entry, looked up): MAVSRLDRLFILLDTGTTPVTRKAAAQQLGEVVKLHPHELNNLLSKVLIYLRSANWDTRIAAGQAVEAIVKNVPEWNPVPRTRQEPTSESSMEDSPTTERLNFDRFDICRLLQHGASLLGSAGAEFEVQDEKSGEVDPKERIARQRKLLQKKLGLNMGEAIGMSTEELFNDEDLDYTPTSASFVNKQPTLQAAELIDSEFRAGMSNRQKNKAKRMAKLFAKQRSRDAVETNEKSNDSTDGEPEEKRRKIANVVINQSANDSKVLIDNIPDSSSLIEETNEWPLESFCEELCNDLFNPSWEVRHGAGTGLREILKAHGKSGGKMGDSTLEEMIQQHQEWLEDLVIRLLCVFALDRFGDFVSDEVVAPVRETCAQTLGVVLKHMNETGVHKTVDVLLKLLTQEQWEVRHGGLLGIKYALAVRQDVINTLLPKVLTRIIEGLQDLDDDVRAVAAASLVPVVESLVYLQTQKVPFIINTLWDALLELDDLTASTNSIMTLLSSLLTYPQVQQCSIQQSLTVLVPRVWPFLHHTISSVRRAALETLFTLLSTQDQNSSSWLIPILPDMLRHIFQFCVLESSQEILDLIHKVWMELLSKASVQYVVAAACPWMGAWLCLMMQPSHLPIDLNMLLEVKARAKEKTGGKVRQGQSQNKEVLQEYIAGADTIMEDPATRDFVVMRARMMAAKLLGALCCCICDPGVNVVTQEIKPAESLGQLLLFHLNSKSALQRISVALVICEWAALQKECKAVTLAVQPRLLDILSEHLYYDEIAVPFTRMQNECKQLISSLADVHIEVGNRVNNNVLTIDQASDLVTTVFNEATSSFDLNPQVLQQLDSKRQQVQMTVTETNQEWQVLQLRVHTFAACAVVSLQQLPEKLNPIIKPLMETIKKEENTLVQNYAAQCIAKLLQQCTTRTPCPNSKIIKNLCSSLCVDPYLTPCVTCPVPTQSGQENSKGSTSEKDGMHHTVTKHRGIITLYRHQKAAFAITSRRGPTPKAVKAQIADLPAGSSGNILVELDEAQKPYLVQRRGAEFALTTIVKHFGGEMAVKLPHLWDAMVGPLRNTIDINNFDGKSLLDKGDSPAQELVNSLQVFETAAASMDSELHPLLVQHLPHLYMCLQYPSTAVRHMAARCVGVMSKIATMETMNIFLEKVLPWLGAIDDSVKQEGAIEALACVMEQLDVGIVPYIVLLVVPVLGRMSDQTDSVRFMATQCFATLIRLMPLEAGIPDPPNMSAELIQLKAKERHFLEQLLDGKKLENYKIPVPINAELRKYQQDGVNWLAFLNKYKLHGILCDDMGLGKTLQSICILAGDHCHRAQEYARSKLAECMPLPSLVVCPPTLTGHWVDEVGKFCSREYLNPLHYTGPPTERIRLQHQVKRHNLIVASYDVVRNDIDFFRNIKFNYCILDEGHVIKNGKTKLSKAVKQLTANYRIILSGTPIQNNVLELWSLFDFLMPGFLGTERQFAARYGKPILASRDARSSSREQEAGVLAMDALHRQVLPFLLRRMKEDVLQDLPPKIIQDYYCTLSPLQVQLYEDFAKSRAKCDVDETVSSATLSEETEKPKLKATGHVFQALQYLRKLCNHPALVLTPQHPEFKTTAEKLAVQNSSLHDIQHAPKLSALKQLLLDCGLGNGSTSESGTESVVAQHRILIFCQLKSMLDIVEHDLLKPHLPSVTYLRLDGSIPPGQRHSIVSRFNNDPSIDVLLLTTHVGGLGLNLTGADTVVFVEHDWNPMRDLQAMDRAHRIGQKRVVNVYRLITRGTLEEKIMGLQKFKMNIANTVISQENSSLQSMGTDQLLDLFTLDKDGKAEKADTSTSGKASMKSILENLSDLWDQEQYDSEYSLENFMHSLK
Chain of UniProt A6NDU8 (A6NDU8 whole entry, looked up): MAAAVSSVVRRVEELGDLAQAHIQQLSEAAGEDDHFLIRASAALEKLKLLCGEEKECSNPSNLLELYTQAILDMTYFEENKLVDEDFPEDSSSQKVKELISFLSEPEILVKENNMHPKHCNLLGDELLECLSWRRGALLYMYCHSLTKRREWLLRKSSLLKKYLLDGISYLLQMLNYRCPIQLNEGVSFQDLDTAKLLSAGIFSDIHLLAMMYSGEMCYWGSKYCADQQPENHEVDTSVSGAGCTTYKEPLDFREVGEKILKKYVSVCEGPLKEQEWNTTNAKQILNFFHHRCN

| Target | log2 fold change [1] | log2 fold change [2] | log2 fold change [3] | log2 fold change [4] | log2 fold change [5] | log2 fold change [6] |
| --- | --- | --- | --- | --- | --- | --- |
| CCNB2 (UniProt O95067) | -0.005 | 0.026 | 0.047 | 0.048 | 0.033 | – |
| C5orf51 (UniProt A6NDU8) | -0.047 | -0.023 | 0.001 | -0.026 | 0.092 | – |
| CDC45 isoform 3 (UniProt O75419) | 0.076 | -0.01 | 0 | -0.018 | 0.026 | – |
| CDC42BPA isoform 6 (UniProt Q5VT25) | 0.008 | -0.003 | -0.008 | 0.026 | 0.052 | – |
| CDC16 (UniProt Q13042) | -0.038 | 0.027 | 0.025 | 0.03 | 0.021 | – |
| ATM (UniProt Q13315) | -0.015 | 0.013 | -0.037 | 0.038 | -0.036 | – |
| CELF1 isoform 4 (UniProt Q92879) | 0.04 | -0.005 | 0.07 | 0.044 | 0.144 | – |
| ATG13 isoform 2 (UniProt O75143) | 0.001 | 0.026 | 0.055 | 0.045 | -0.166 | – |
| BTAF1 (UniProt O14981) | 0.013 | 0 | -0.005 | 0.04 | -0.02 | – |
| CDK5RAP1 (UniProt Q96SZ6) | 0.266 (active) | -0.117 | 0.05 | -0.023 | -0.004 | – |
| CDS2 (UniProt O95674) | 0.01 | 0.004 | -0.056 | -0.034 | -0.024 | – |
| CBX1 (UniProt P83916) | 0.031 | -0.03 | 0.032 | 0.009 | 0.13 | – |
| CHCHD7 isoform 4 (UniProt Q9BUK0) | 0.08 | -0.052 | 0.074 | -0.071 | -0.22 | – |
| C1orf112 (UniProt Q9NSG2) | 0.066 | -0.011 | -0.007 | 0.066 | -0.345 | – |
| CFDP1 (UniProt Q9UEE9) | 0.051 | -0.03 | -0.017 | -0.03 | -0.124 | – |
| BLOC1S6 (UniProt Q9UL45) | -0.078 | 0.035 | -0.04 | -0.046 | 0.021 | – |
| BCORL1 isoform 3 (UniProt Q5H9F3) | – | – | – | – | – | -0.141 |
